Source: PubChem BioAssay
KCNQ2 inh – blocks the rat KCNQ2 potassium channel; O88943; CHO-K1 KCNQ2, FluxOR thallium flux, 20 min; active compounds read low; hit rate 1.1% among 310,000; AID 2156; B-score at 10 µM;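 active means fluorescence ratio B-score at most minus 3 library SDs, with starting brightness B-score within 2 library SDs, cut at about -5.5 in these data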
KCNQ2 pot – potentiators of rat KCNQ2 potassium channel; O88943; B-score at 10 µM; CHO-K1 KCNQ2, FluxOR thallium flux fluorescence; active compounds read high; hit rate 0.54% among 310,000;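 active means fluorescence ratio B-score at least 3 SD of library B-scores, with initial fluorescence B-score within 3 of them, cut at about 5.3 in these data; same plate scores as AID 2156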;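 further: B-score of peak minus minimum over baseline fluorescence ratio after K+ and Tl+ stimulus; positive B-score means potentiation of KCNQ2 with more thallium influx and brighter signal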
KCNQ2 block conf – confirmation of rat KCNQ2 potassium channel inhibitors; shares compounds with KCNQ2 inh; KCNQ2-expressing cells, thallium flux, inhibition; active compounds read low; activity change, negative = inhibition, % at 10 µM; hit rate 57% among 1,000; AID 493025;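 further: 0% = vehicle wells and values are ratio percent relative to vehicle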
KCNQ1 spec – KCNQ2 inhibitor that also affects human KCNQ1 channel | shares compounds with KCNQ2 inh | KCNQ1-expressing cells, FluxOR thallium flux fluorescence; active compounds read low | activity change, negative = inhibition, % at 10 µM | hit rate 15% among 1,000 | AID 493026;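 active means activity change at least 3 SD of negative controls below their mean in both duplicate wells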;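 further: CHO cells stably transfected with KCNQ1 and depolarized by potassium stimulus; peak minus minimum fluorescence over baseline after thallium addition; 0% = vehicle negative control and -100% = blank without thallium stimulus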
CHO Tl ctr – counter-screen for KCNQ2 inhibitors: effect in parental CHO cells. activity change, % at 10 µM. thallium flux counter-screen; active compounds read low. hit rate 14% among 1,000. AID 493029. shares compounds with KCNQ2 inh;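 further: 0% = vehicle negative controls with stimulus buffer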
KCNQ2 inh confirm – confirmation of rat KCNQ2 potassium channel inhibitors | calls only at 10 µM | shares compounds with KCNQ2 inh | KCNQ2-expressing cells, automated patch clamp current | hit rate 49% among 550
Kir21 conf inh – confirmation of mouse Kir2.1 potassium channel inhibitors; Tl flux remaining, % of negative control (active compounds read low), % at 10 µM; Kir2.1-expressing cells, FluxOR thallium flux fluorescence; active compounds read low; AID 2032; hit rate 41% among 2,300; shares compounds with KCNQ2 pot;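 active means Primary-screen hit whose thallium flux fell at least 3 control SD below untreated wells in both duplicates, with normal baseline fluorescence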;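 further: 0% = blank wells without stimulus and 100% = stimulated no-compound controls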
Target sequence (P35561 whole entry, looked up): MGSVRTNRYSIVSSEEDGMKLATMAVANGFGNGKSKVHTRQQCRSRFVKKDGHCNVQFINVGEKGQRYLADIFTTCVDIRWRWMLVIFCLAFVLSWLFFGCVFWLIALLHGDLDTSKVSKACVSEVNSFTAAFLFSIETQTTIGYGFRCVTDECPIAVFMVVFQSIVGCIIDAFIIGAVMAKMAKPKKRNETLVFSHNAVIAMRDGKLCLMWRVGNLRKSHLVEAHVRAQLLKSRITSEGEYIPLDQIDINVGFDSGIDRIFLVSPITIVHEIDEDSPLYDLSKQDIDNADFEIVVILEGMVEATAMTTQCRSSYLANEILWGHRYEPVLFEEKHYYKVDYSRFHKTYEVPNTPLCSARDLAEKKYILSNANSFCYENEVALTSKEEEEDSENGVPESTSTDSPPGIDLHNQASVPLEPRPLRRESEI
HEK293 Tl flux – parental HEK293 activity in Kir2.1 inhibitor counter-screen; parental HEK293 cells, FluxOR thallium flux fluorescence; 0% = unstimulated blank wells; FluxOR signal as % of negative control (100 = no effect), % at 10 µM; shares compounds with KCNQ2 pot; hit rate 19% among 2,300;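 active means dye signal at least 3 control SD above or below untreated wells in both duplicates, raw fluorescence within 3, either direction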;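 further: percent is based on the flux ratio of peak minus minimum fluorescence over baseline F0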
An asterisk follows results filed as active; i = inactive; . = not tested or not shown; + = active, no number. Most compounds without a hit are left out; they make up all but 1.6% or so of the library. Unless noted, how the calls were made is not given here.

SMILES	KCNQ2 inh	KCNQ2 pot	KCNQ2 block conf	KCNQ1 spec	CHO Tl ctr	others
O=C(Nc1ccc(Cl)cc1)O/N=C(\c1ccccc1)c1ccccn1	-7.65*	-7.65	i	i	i
O=C1C(=O)c2cccc3cccc1c23	i	.	.	.	.
CC(=O)O[C@]1(c2ccccc2)CCN(C)[C@H]2CCCC[C@@H]21	i	.	.	.	.
O=C(Nc1ccc(OC(=O)N2CCCCC2)cc1)N1CCOCC1	i	.	.	.	.
COc1ccc(OP(=O)(Nc2ccccc2)Nc2ccccc2)cc1	i	.	.	.	.
O=C1NC(=O)C(Cc2cccs2)C(=O)N1	i	.	.	.	.
Cc1ccc(NC2=NCCCS2)c(C)c1C	i	.	.	.	.
Cc1ccc(-c2ccc(=O)n(CC(=O)N3CCC4(CC3)OCCO4)n2)cc1	i	0.02	.	.	.
Brc1ccc(-[n+]2c(-c3ccccc3)cc(-c3ccccc3)cc2-c2ccccc2)cc1	-8.41*	-8.41	.	.	.	Kir21 conf inh=34.0%*;HEK293 Tl flux=i
CCc1c(C)nc(N)nc1N1N=C1SCC#N	i	2.52	.	.	.
CC1(C)C[C@H]2C=C(C=O)[C@]3(C=O)C[C@]3(C)[C@H]2C1	-6.02*	-6.02	.	.	.	Kir21 conf inh=42.5%*;HEK293 Tl flux=71.0%*
CN(C)C(=O)Oc1cccc(NC(=O)N2CCOCC2)c1	i	0.67	.	.	.
COc1ccc(/C=N\N=C(N)N)cc1	i	1.1	.	.	.
CCCCn1c(=O)c(C(=O)NCCc2ccccc2)c(O)c2ccccc21	i	.	.	.	.
Cc1ccc(-c2cc(-c3ccc(C)cc3)[n+](C)o2)cc1	i	.	.	.	.
Cc1ccccc1-[n+]1c(-c2ccccc2)cc(-c2ccccc2)cc1-c1ccccc1	-8.31*	-8.31	.	.	.	Kir21 conf inh=16.0%*;HEK293 Tl flux=57.0%*
COC(=O)C1=C(c2cccc(OC)c2OC)C[C@@H]2CC[C@H]1N2C(=O)NCc1cccc2ccccc12	-6.83*	-6.83	.	.	.
C[n+]1c(-c2ccccc2)cc(CCCCc2cc(-c3ccccc3)[n+](C)c(-c3ccccc3)c2)cc1-c1ccccc1	i	.	.	.	.
Cc1ccccc1OP(N)(=O)Oc1ccccc1C	i	.	.	.	.
O=c1c2ccccc2nc(-c2ccccc2)n1-c1cccnc1	i	1.53	.	.	.
c1ccc(-c2cc(-c3ccccc3)[n+](-c3ccccc3)c(-c3ccccc3)c2)cc1	-12.8*	-12.8	i	i	i	Kir21 conf inh=34.5%*;HEK293 Tl flux=i
CCCCn1c(=O)c(C(=O)NC(C)c2ccccc2)c(O)c2ccccc21 (stereo not given)	-11.8*	-11.8	i	i	i
O=[N+]([O-])c1ccc(Nc2ccccc2)cc1	i	0.95	.	.	.
CN1CC(C(=O)c2ccc([N+](=O)[O-])cc2)C(c2ccc(Cl)cc2)C1 (stereo not given)	i	.	.	.	.
COc1ccc(CCNCc2c(OC)ccc3ccccc23)cc1	i	.	.	.	.	Kir21 conf inh=28.5%*;HEK293 Tl flux=i
